Screening results deposited in PubChem BioAssay by National Center for Advancing Translational Sciences (NCATS).
VACV Venus inh: vaccinia inhibition (Venus reporter) | AID 720580 | Potency, µM (highest dose often 36.5 µM), for inactives: top-dose activity change, negative = inhibition, actives largely listed as inhibitors | 330,000 tested, 0.46% active | Vaccinia virus Venus reporter expression, fluorescence; calls by dose curve; tested in A549 cells; also: potency is read from the fitted curve at half-maximal effect; nearly all actives have a fitted effect of over 30% in size
VACV mCherry inh: inhibitors of vaccinia virus infection (mCherry reporter signal). 310,000 tested, 0.63% active. Vaccinia virus mCherry reporter infection, fluorescence. AID 720579. Potency, µM (highest dose often 36.5 µM), without a hit: at the top dose activity change, negative = inhibition, actives largely listed as inhibitors; calls by dose curve; tested in A549 cells; also: potency is read from the fitted curve at half-maximal effect; nearly all actives have a fitted effect of over 35% in size
LmPK inh: blocks Leishmania mexicana pyruvate kinase activity; Potency, µM (series often up to 57.5 µM), inactives show at the highest dose activity change, negative = inhibition, usual class: inhibitors; Q27686; 290,000 tested, 0.37% active; purified LmPK, Kinase-Glo ATP luminescence, 1 h; also: potency is read from the fitted curve at half-maximal effect
Target sequence (Q27686 whole entry, looked up): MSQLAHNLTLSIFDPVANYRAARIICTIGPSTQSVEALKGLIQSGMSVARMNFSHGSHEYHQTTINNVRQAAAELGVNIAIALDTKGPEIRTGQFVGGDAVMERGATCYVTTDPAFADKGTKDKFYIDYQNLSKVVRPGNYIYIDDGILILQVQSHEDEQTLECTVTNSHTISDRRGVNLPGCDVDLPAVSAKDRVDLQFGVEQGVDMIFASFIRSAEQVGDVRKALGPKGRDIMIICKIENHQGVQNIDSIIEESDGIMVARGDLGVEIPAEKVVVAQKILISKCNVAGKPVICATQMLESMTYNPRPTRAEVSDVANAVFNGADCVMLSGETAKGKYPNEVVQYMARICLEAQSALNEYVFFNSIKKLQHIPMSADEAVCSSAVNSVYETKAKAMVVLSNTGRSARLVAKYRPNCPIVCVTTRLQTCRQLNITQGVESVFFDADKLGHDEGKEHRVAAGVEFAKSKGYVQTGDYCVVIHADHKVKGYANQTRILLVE
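qHTS format; LmPK 0.1 nM; substrates PEP 0.5 mM and ADP 0.1 mM. One-hour room-temperature incubation, then coupled luciferase luminescence; 0.5 nM enzyme wells mark activation.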
Tb PYK inh: T. brucei pyruvate kinase inhibition; Q57TT1; TbPYK enzyme, Kinase-Glo Plus ATP luminescence, 45 min; Potency, µM (doses to about 76.8 µM), without a hit: top-dose activity, negative = inhibition, actives largely listed as inhibitors; 410,000 tested, 0.12% active; AID 624173; also: potency is read from the fitted curve at half-maximal effect; nearly all actives have a fitted effect of over 50% in size
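T. brucei PYK with substrate was exposed to pin-transferred compounds across a concentration series, then started with 130 uM ADP (final). After 45 min at room temperature, Kinase-Glo Plus luminescence was read, normalized and curve-fitted.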
HCMV inh: human cytomegalovirus inhibition. HFF cells, HCMV-luciferase reporter, 72 h; active compounds read low. activity change, negative = inhibition, % at 57.5 µM. 410,000 tested, 4.5% active; in the data active = activity change below about -60%; inconclusive = no clear call, values can overlap the other calls; inactive = above about -39%
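Two compound doses tested in HFFs infected with HCMV-luciferase, MOI 1 PFU/cell, 72 h at 37C. Lysate luminescence read with OneGlo; data normalized against buffer-only and 10uM Salinomycin inhibitor controls.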
Numbers without * were called inactive; [ ] = remark or other dose. A selection: hits, their analogues and other compounds. The true share with any hit is near 5%. Unless noted, calls follow the shape of the dose curve; as a rule, active = well fitted curve in the direction sought with a large enough effect; inconclusive = small, poorly fitted or top-dose-only effect, or another doubt; inactive = no such curve, though single readings can be large; an effect the other way counts as inactive or inconclusive. % is scaled to controls: 0 for no effect and ±100 for the full control effect.

O=C(NCCc1ccc(F)cc1)Nc1ccccc1Cl was read as VACV Venus inh -16%, VACV mCherry inh -12%, LmPK inh 0%, Tb PYK inh -1% and HCMV inh -63*.
CCN(CC)c1ccc(C(=C2C=CC(=[N+](CC)CC)C=C2)c2ccccc2)cc1 was read as VACV Venus inh 2µM*, VACV mCherry inh inconclusive, Tb PYK inh inconclusive and HCMV inh -100*.
Cc1c(NC(=O)c2ccc(Cl)c([N+](=O)[O-])c2)cccc1-n1cnnn1 was read as VACV Venus inh -18%, VACV mCherry inh -5%, Tb PYK inh -6% and HCMV inh 11.
Screening CCC(=O)Oc1c(Sc2ccc(C)cc2)c(C)nn1-c1ccccc1 returned VACV Venus inh -10%[7.34 µM], VACV mCherry inh inactive[7.34 µM], Tb PYK inh -15% and HCMV inh 0.
For Cc1cc(N)c2cc(NC(=O)Nc3ccc4nc(C)cc(N)c4c3)ccc2n1 the results were Tb PYK inh 4% and HCMV inh -99*.
For O=C(O)CCCCCN1C(=O)/C(=C\c2ccncc2)SC1=S the results were VACV Venus inh -15%, VACV mCherry inh inconclusive, LmPK inh -9%, Tb PYK inh 4% and HCMV inh -99*.
Screening Cc1cc(O)c(-c2cc(C(=O)NCCc3ccc(S(N)(=O)=O)cc3)[nH]n2)cc1C returned VACV Venus inh 2%, VACV mCherry inh -6%, LmPK inh 2%, Tb PYK inh -5% and HCMV inh inconclusive.
Screening Cc1ccc(C(=O)N2CCC(C)CC2)cc1C returned VACV Venus inh -16%, VACV mCherry inh -21%, LmPK inh -3%, Tb PYK inh 1% and HCMV inh 12.
`Cc1ccc2cc(NC(=O)c3ccccc3C)ccc2n1` gave VACV Venus inh -27%, VACV mCherry inh -11%, LmPK inh -16%, Tb PYK inh -2% and HCMV inh -100*.
For CC1CCCN(C2=NC(=O)/C(=C/c3cn(-c4ccccc4)nc3-c3cccc(S(=O)(=O)N(C)C)c3)S2)C1 (stereo not given) the results were VACV Venus inh -13%, LmPK inh 1%, Tb PYK inh 2% and HCMV inh -14.
Screening N#Cc1sc2nc3c(cc2c1N)CCCC3 returned VACV Venus inh -20%, VACV mCherry inh -7%, LmPK inh 5%, Tb PYK inh -1% and HCMV inh -64*.
CC(C)C(=O)Nc1cccc(NC2=NS(=O)(=O)c3ccccc32)c1 was read as VACV Venus inh 5%, VACV mCherry inh 10%, Tb PYK inh -5% and HCMV inh 6.
Cc1c(Cl)cccc1NC(=S)NCCc1ccccn1 was read as VACV Venus inh -10%, VACV mCherry inh inactive, LmPK inh 1%, Tb PYK inh 1% and HCMV inh -69*.
COc1cc2c(cc1OC)C(c1cc3ccccc3oc1=O)=NC(C)(C)C2 was read as VACV Venus inh -26%, LmPK inh -1%, Tb PYK inh 10% and HCMV inh -98*.
Screening O=C(CCS(=O)(=O)c1cc(Br)cc2c1N(C(=O)C1CC1)CC2)N1CCN(c2cccc(Cl)c2)CC1 returned VACV Venus inh -11%, VACV mCherry inh -17%, Tb PYK inh -7% and HCMV inh 5.
`Cc1ccc(-c2csc(N3CCC[C@@H]3C(=O)NCCn3c([C@H](C)N)nc4ccccc43)n2)cc1` gave HCMV inh 0.
`O=c1[nH]c2cc3c(cc2cc1C(c1nnnn1C1CCCCC1)N1CCSCC1)OCCO3` (stereo not given) gave LmPK inh 2%, Tb PYK inh -10% and HCMV inh -107*.
Cc1cc(Nc2nc3ccccc3[nH]c2=O)n(-c2ccccc2)n1 was read as VACV Venus inh 8.9µM*, VACV mCherry inh 7.1µM*, LmPK inh 0%, Tb PYK inh 2% and HCMV inh -14.
`Cn1cccc1/C=C1\SC(=Nc2ccc(O)cc2)NC1=O` gave LmPK inh -15%, Tb PYK inh 9% and HCMV inh -77*.
Screening COc1ccc2cc(C#N)c(SCC(=O)OCc3ccccc3)nc2c1 returned VACV Venus inh -10% and VACV mCherry inh -25%.
CCc1cc2c(C)ccc(C)c2nc1SCC(=O)Nc1c[nH]c(=O)[nH]c1=O was read as VACV Venus inh -8%, VACV mCherry inh inactive, LmPK inh 5%, Tb PYK inh 1% and HCMV inh -29.
Cc1ccc(S(=O)(=O)N(C)C)cc1NC(=O)C(C)N(C)CCOc1ccc(Cl)cc1 (stereo not given) was read as VACV Venus inh -6%, VACV mCherry inh -20%, LmPK inh 5%, Tb PYK inh 1% and HCMV inh -78*.
Screening COc1ccc(-c2nc3ccccc3c(=O)n2-c2cccnc2)cc1 returned LmPK inh 1%, Tb PYK inh 13% and HCMV inh -77*.
CCCS(=O)(=O)N1CCN(Cc2ccc3c(c2)c2ccccc2n3CC)CC1 was read as VACV Venus inh inconclusive, VACV mCherry inh inconclusive, LmPK inh -10%, Tb PYK inh 14% and HCMV inh 4.
`O=S(=O)(Cc1ccccc1Cl)CC(O)COc1ccccc1Cl` (stereo not given) gave VACV Venus inh -6%, VACV mCherry inh -14%, LmPK inh -6%, Tb PYK inh -6% and HCMV inh -22.
Screening O=C(/C=C/c1ccco1)Oc1cccc2cccnc12 returned VACV Venus inh inconclusive, VACV mCherry inh -26%, LmPK inh 5%, Tb PYK inh 2% and HCMV inh -72*.
For CN(N)c1nc(-c2ccccc2)nnc1C(F)(F)F the results were VACV Venus inh inconclusive, LmPK inh -6%, Tb PYK inh -4% and HCMV inh -105*.
Screening CCN(CC)c1ccc(/C=N/Nc2nc3ccccc3[nH]2)c(O)c1 returned VACV Venus inh inconclusive, LmPK inh -1%, Tb PYK inh 5% and HCMV inh -98*.
CN(C)C(=O)c1ccc(Cl)cc1[N+](=O)[O-] was read as VACV Venus inh 2%, VACV mCherry inh -4%, LmPK inh -4%, Tb PYK inh 2% and HCMV inh -36.
Screening O=C(CCS(=O)(=O)c1ccc(Br)cc1)Nc1cc(F)ccc1F returned VACV Venus inh inconclusive, VACV mCherry inh 11µM*, LmPK inh 1%, Tb PYK inh -8% and HCMV inh 7.
`Fc1cccc(NCc2cn3ccccc3n2)c1` gave LmPK inh -22%, Tb PYK inh 2% and HCMV inh 52.
NC[C@@H]1O[C@@H](O[C@H]2[C@@H](O)[C@H](O[C@@H]3[C@@H](O)[C@@H](N)C[C@H](N)[C@H]3O[C@H]3O[C@H](CN)[C@@H](O)[C@@H](O)[C@H]3N)O[C@H]2CO)[C@H](N)[C@@H](O)[C@@H]1O was read as Tb PYK inh -3%.
For CCOc1ccc(N2C(=O)CC(Cc3ccc(Br)cc3)C2=O)cc1 (stereo not given) the results were LmPK inh 2%, Tb PYK inh 5% and HCMV inh -1.
CCN(CC(=O)NNC(=O)c1ccccc1)Cc1ccc(OC)c(F)c1 was read as Tb PYK inh 5% and HCMV inh 24.
